# According to PubChem BioAssay AID463215 (Sanford-Burnham Center for Chemical Genomics, 2010):
# About 2,900 (63%) of roughly 4,600 compounds were called active. The set was probably picked from earlier hits. The list is a sample of the results. A number with no mark means an inactive call.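 How the source made its calls: active means inhibition of yeast growth at or above a set limit in either of two replicates at 10 µM; inactive means the rest.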
# Test: growth inhibitors of wild-type TIM10 yeast, confirmation, counter-screen for tim10-1 synthetic lethality project, single concentration, luminescence, S. cerevisiae (AID 463215);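 further: isogenic wild-type TIM10 control yeast grown in succinate dextrose medium; this counterscreen used the strain with wild-type TIM10; 0% = yeast with DMSO and 100% = medium wells lacking yeast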
# Details: S. cerevisiae tim10 strain growth, BacTiter-Glo luminescence, 24 h; at 10 µM; stronger effect = higher value
row,Structure (SMILES),inhibition
1,Fc1ccc(-n2c(Cc3ccccc3)nnc2SCc2nc(-c3ccc(Cl)cc3)no2)cc1,37.8% (active)
2,O=C(Nc1cccc(Cl)c1)C1CCCN(c2cnccn2)C1 (stereo not drawn),5.7%
3,Cc1cccc(NC(=O)c2ccc([N+](=O)[O-])o2)c1,81.6% (active)
4,COc1cccc(NC(=O)CSc2nccn(-c3ccc4c(c3)OCCO4)c2=O)c1,8.7%
5,NC(=S)N/N=C/c1coc2cc(Cl)ccc2c1=O,50.8% (active)
6,NS(=O)(=O)c1ccc(NC(=S)Nc2ccc(Br)c(Cl)c2)cc1,16.9%
7,CCOC(=O)c1ccc(N2C(=O)CC(N3CCC(C(=O)OCC)CC3)C2=O)cc1 (stereo not drawn),21.4%
8,CCNC(=S)N(CCc1c(C)[nH]c2ccc(C)cc12)Cc1ccco1,20.2%
9,O=[N+]([O-])c1ccccc1S(=O)(=O)Nc1cccc2cccnc12,19.5%
10,O=C(Nc1ccc(C(F)(F)F)cc1)c1cccc(-n2cnnn2)c1,23.1%
11,CCc1cc(C(N)=O)c(NC(=O)c2ccc(OC)cc2)s1,59.7% (active)
12,COC(=O)c1sccc1NS(=O)(=O)c1ccc(F)cc1F,42.8% (active)
13,O=C(CSc1cccc[n+]1[O-])c1ccc(-c2ccccc2)cc1,44.2% (active)
14,COc1ccc(/C(N)=N/OC(=O)CCCc2ccccc2)cc1,39.8% (active)
15,N#C/C(=C\c1ccccc1C(F)(F)F)C(=O)Nc1ccccc1F,46.9% (active)
16,Cc1ccc2nc(N(CCN(C)C)C(=O)C3=COCCO3)sc2c1,34.9% (active)
17,COc1cc([N+](=O)[O-])ccc1NC(=O)COC(=O)CCOc1ccc(C)cc1,43.4% (active)
18,COc1ccc(-c2cc(-c3ccc(N)cc3)nc(N)c2C#N)cc1OC,33.8% (active)
19,CS(=O)(=O)c1sc2nc(-c3ccccc3)cc(-c3ccccc3)c2c1N,-14.8%
20,COC(=O)c1c(NC(=O)COc2ccc(Cl)cc2Cl)sc2c1CC(C)(C)NC2(C)C,45.8% (active)
21,CC(=O)Oc1ccc(N(C(C)=O)S(=O)(=O)c2ccc3ccccc3c2)cc1Br,40.5% (active)
22,OC(CNCC1CCCO1)Cn1c2ccc(Br)cc2c2cc(Br)ccc21 (stereo not drawn),51.4% (active)
23,COc1ccc(NC(=S)NCC2CCN(c3ccc(OC)cc3)C2)cc1 (stereo not drawn),-5.6%
24,COc1ccc(C(=O)Nc2ccccc2C(=O)N/N=C/c2ccccc2OC)cc1,43.1% (active)

row,Structure (SMILES),inhibition
1,O=C(NCCc1ccc(F)cc1)c1ccc(S(=O)(=O)N2CCCCC2)cc1,53.5% (active)
2,CCC(C)(C)n1nnnc1CN1CCN(c2nc3ccc(C)cc3cc2C#N)CC1,24.8%
3,CC1CC(=S)Nc2ccccc2N1Cc1ccccc1 (stereo not drawn),-14.8%
4,O=C(COC(=O)c1ccc([N+](=O)[O-])o1)NC12CC3CC(CC(C3)C1)C2,44.8% (active)
5,Cc1nc(-c2ccc(Cl)cc2)sc1C(=O)CBr,52.6% (active)
6,O=C(N/N=C\c1cccc(Br)c1)c1ccccc1-n1cccc1,-4.2%
7,CC(C)NC(=O)/C(C#N)=C\c1ccc(N(C)C)c(Br)c1,46.6% (active)
8,COc1ccc(/C=C(\C#N)C(=O)ONC2=NCCCCC2)cc1,59% (active)
9,CCc1ccc(OCC(=O)NCC(c2ccc(Cl)cc2)N2CCCCC2)cc1 (stereo not drawn),44% (active)
10,Cc1ccccc1-c1nc(C#N)c(NCc2ccco2)o1,11.5%
11,O=C(Nc1cccc(S(=O)(=O)N2CCCC2)c1)c1cncc(Br)c1,-2.05%
12,O=C1c2ccccc2C(=O)N1CC1c2ccccc2CCN1S(=O)(=O)c1ccccc1 (stereo not drawn),22.5%
13,CC(NC(=S)Nc1ccccc1)C1COc2ccccc2O1 (stereo not drawn),40.3% (active)
14,COc1ccc(-c2oc3ncn(Cc4ccco4)c(=N)c3c2-c2ccc(OC)cc2)cc1,38.8% (active)
15,Cc1nnnn1/C(=C\c1ccccc1)C(=O)OCC(=O)N1CC2(C)CC1CC(C)(C)C2 (stereo not drawn),50.7% (active)
16,Cc1ccc(N2C(=O)C3C4C=CC(CC4)C3C2=O)cc1Cl (stereo not drawn),0.2%
17,c1ccc(C2=Nc3cccc4cccc(c34)N2)cc1,-39.8%
18,Oc1ccccc1-c1cc(-c2ccc(Cl)cc2)n[nH]1,55.5% (active)
19,N/C(=N\OC(=O)c1cc(-c2ccccc2)nc2ccccc12)c1ccncc1,64.8% (active)
20,CCn1c(CSCc2c(Cl)cccc2Cl)n[nH]c1=S,35.4% (active)
21,CCOC(=O)CNC(=O)CSc1ncccc1-c1nc2ccccc2[nH]1,1.05%
22,COc1ccc2nc(N3CCN(C(=O)c4ccc([N+](=O)[O-])o4)CC3)sc2c1,82.2% (active)
23,COc1nc(NC2CCCCC2)nc(N2CCCCCC2)n1,-15.7%
24,O=C(Nc1ccc(NC(=O)c2cccs2)cn1)c1ccco1,32.2% (active)
